# Assay results published in PubChem BioAssay (Tox21).
# Unmarked numbers belong to inactive results. Inconclusive results are not listed. Where a call stands in place of a potency, no number is given. The source made the active and inactive calls. Unless noted, calls come from the whole dose curve; as a rule, active = well fitted curve in the direction sought with a large enough effect in the repeat runs; inconclusive = weak or mixed curves; inactive = no such curve, though single readings can be large; an effect the other way counts as inactive or inconclusive.
# Legend:
# [1] = qHTS assay for small molecule agonists of the p53 signaling pathway (AID 651631; calls by dose curve; note: nearly all actives have a fitted effect of over 15% in size; note: potency is the fitted concentration of half-maximal effect)
# In short: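 HCT-116 cells carrying a stable p53 response element–beta-lactamase reporter were plated, rested 5 h at 37 °C, then exposed to compound in DMSO for 16 h at 37 °C; reporter activity was read as FRET substrate fluorescence after 2 h at room temperature.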
# [2] = qHTS assay for small molecules that induce genotoxicity in human embryonic kidney cells expressing luciferase-tagged ATAD5 (AID 651632); note: nearly all actives have a fitted effect of over 15% in size; note: potency is the fitted concentration of half-maximal effect
# In short: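 A rise in luciferase signal from ATAD5-tagged HEK293T cells marks genetic stress. Cells were exposed to compounds for 16 hr at 37C, 5% CO2, then luciferase was quantified after a 30 min room-temperature incubation with Amplite.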
# [3] = qHTS assay for small molecule agonists of the p53 signaling pathway - cell viability (AID 651633; calls by dose curve; note: series mostly up to about 83 µM; nearly all actives have a fitted effect of over 30% in size)
# In short: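 Viability counter-read: CellTiter-Glo luminescence (30 min, room temperature) in the same p53RE-bla plates. These plates had been exposed to compounds for 16 h at 37 C.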
# [4] = qHTS assay for small molecules that induce genotoxicity in human embryonic kidney cells expressing luciferase-tagged ATAD5 - cell viability (AID 651634; calls by dose curve; note: nearly all actives have a fitted effect of over 25% in size; note: potency is the fitted concentration of half-maximal effect)
# In short: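 Cytotoxicity counter-readout: after 15.5 hr compound treatment at 37C, live-cell protease activity in ATAD5-luciferase HEK293T cells measured by CellTiter-Fluor fluorescence, 30 min development at 37C.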
# [5] = qHTS assay for small molecule disruptors of the mitochondrial membrane potential - cell viability (AID 720634; calls by dose curve;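 note: human HepG2 liver cancer cells; series mostly up to about 83 µM; nearly all actives have a fitted effect of over 20% in size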)
# In short: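 Cytotoxicity was quantified from ATP content by CellTiter-Glo luminescence in the same wells as the MMP dye read-out. HepG2 (2,000 cells/well) were plated overnight and exposed to compounds for 1 hr at 37 C.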
# [6] = qHTS assay for small molecule disruptors of the mitochondrial membrane potential (AID 720635); note: potency is the fitted concentration of half-maximal effect
# In short: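 Mitochondrial membrane potential tracked with Mito-MPS dye, red aggregates (ex 540/em 590 nm) against green monomers (ex 490/em 535 nm). Compound treatment 1 hr at 37C, dye 30 min in HepG2.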
# [7] = qHTS assay to test for compound auto fluorescence at 590 nm (red) in HepG2 cells (AID 720674)
# In short: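 1 hr compound incubation on HepG2 cells, 37 C, 5% CO2; plate read ex 540 nm / em 590 nm; intensities reported as Rose Bengal sodium equivalents.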
# [8] = qHTS assay to test for compound auto fluorescence at 535 nm (green) in HepG2 cells (AID 720675)
# [9] = qHTS assay to test for compound auto fluorescence at 460 nm (blue) in HEK293 cells (AID 720678)
# In short: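 HEK293 cells (2,000 per well, medium with 10% dialyzed FBS) attached for 4-5 hr at 37C, then received compound and stood overnight at 37C, 5% CO2. Blue fluorescence was read at Ex/Em 405/460 nm and expressed relative to triamterene.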
# [10] = qHTS assay to test for compound auto fluorescence at 590 nm (red) in HEK293 cells (AID 720679)
# In short: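 HEK293 cells (2,000/well, medium with 10% dialyzed FBS) attached for 4-5 hr at 37C, received 23 nL compound and were incubated overnight at 37C, 5% CO2. Red fluorescence was then read at 540/590nm Ex/Em, referenced to Rose Bengal sodium.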
# [11] = qHTS assay to test for compound auto fluorescence at 535 nm (green) in HEK293 cells (AID 720680)
# [12] = qHTS assay to test for compound auto fluorescence at 460 nm (blue) in HEK293 cell free culture (AID 720681)
# In short: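 Blue fluorescence (Ex 405/Em 460 nm, triamterene-equivalent) was read immediately after pin transfer of compound or DMSO into medium (DMEM, 10% FBS) without cells.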
# [13] = qHTS assay to test for compound auto fluorescence at 535 nm (green) in HEK293 cell free culture (AID 720682)
# In short: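 Read-out: 485/535 nm fluorescence intensity, calibrated against fluorescein. Medium only (DMEM + 10% FBS, no cells); test compound or DMSO vehicle added by pintool before plate reading.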
# [14] = qHTS assay to test for compound auto fluorescence at 590 nm (red) in HEK293 cell free culture (AID 720683)
# In short: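 Red-channel autofluorescence of compounds in culture medium (DMEM, 10% FBS), no cells, measured at 540/590 nm. Rose Bengal sodium is the reference fluorophore for equivalence.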
# [15] = qHTS assay to test for compound auto fluorescence at 590 nm (red) in HepG2 cell free culture (AID 720684)
# In short: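 Cell-free; medium MEM + 10% FBS; compound or DMSO added by pintool; read Ex 540/Em 590 nm; Rose Bengal sodium as red reference fluorophore.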
# [16] = qHTS assay to test for compound auto fluorescence at 460 nm (blue) in HepG2 cell free culture (AID 720685)
# In short: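 Cell-free plates of MEM plus 10% FBS received 23 nL compound or DMSO vehicle; blue-channel (405/460 nm) intensity scored against triamterene as reference fluorophore.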
# [17] = qHTS assay to test for compound auto fluorescence at 535 nm (green) in HepG2 cell free culture (AID 720686)
# [18] = qHTS assay to test for compound auto fluorescence at 460 nm (blue) in HepG2 cells (AID 720687)
# In short: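 Blue-channel autofluorescence (Ex/Em 405/460 nm, triamterene-equivalent) was measured after 1 hr compound exposure at 37 C, 5% CO2. Cells were HepG2, plated overnight at 37 C in MEM plus 10% FBS.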
# [19] = molecular target: Glucocorticoid receptor (Homo sapiens) (UniProt P04150); test: qHTS assay to identify small molecule agonists of the glucocorticoid receptor (GR) signaling pathway (AID 720691; active = well fitted activation curve with a large enough effect in the signal ratio in the repeat runs, not every such curve was filed as active; the % refers to the signal ratio)
# Glucocorticoid receptor (Homo sapiens), sequence (P04150 whole entry, looked up): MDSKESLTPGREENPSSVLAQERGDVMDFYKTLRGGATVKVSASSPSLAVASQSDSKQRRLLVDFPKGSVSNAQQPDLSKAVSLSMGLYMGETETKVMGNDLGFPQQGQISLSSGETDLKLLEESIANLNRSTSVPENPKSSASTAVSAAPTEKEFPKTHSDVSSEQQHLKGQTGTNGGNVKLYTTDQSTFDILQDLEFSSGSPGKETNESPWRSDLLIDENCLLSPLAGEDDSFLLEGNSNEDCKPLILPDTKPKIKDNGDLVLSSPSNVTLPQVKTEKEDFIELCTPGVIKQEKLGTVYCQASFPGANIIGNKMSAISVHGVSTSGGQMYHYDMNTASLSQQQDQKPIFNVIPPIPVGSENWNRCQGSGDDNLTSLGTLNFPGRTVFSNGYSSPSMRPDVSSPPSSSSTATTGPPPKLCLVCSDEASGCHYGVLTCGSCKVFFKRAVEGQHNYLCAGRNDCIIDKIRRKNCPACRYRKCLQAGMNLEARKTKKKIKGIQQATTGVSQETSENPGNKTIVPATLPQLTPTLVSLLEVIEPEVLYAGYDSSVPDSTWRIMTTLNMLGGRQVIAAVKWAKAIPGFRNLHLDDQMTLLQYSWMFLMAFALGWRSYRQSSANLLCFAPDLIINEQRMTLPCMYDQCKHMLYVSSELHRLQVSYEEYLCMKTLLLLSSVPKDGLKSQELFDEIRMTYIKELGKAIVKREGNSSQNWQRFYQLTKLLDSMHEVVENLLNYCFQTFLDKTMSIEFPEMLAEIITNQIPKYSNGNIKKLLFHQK
# In short: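 Agonist-mode qHTS in HeLa cells stably expressing a glucocorticoid-response-element beta-lactamase reporter. Fluorescence intensity read with FRET substrate (2 h, room temperature) after 18 h compound treatment at 37 C.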
# [20] = molecular target: Glucocorticoid receptor (Homo sapiens) (UniProt P04150); test: qHTS assay to identify small molecule antagonists of the glucocorticoid receptor (GR) signaling pathway (AID 720692; active = well fitted inhibition curve with a large enough effect in the signal ratio in the repeat runs, not every such curve was filed as active; the % refers to the signal ratio)
# In short: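 Inhibition of dexamethasone-driven (5 nM final) beta-lactamase expression was measured in GRE-reporter HeLa cells over 18 h at 37C. Fluorescence was read after 2 h with the B/G FRET substrate at room temperature.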
smiles,measurement,setting,value
NCCC(O)(P(=O)(O)O)P(=O)(O)O,Potency,[1],inactive
same,Potency,[2],inactive
same,Potency,[3],inactive
same,Potency,[4],inactive
same,Potency,[5],inactive
same,Potency,[6],inactive
same,outcome,[7],inactive
same,outcome,[8],inactive
same,outcome,[9],inactive
same,outcome,[10],inactive
same,outcome,[11],inactive
same,outcome,[12],inactive
same,outcome,[13],inactive
same,outcome,[14],inactive
same,outcome,[15],inactive
same,outcome,[16],inactive
same,outcome,[17],inactive
same,outcome,[18],inactive
same,Potency,[19],inactive
same,Potency,[20],inactive
COc1cc(C)ccc1C(C)C,Potency,[1],inactive
same,Potency,[2],inactive
same,Potency,[3],inactive
same,Potency,[4],inactive
same,Potency,[5],inactive
same,Potency,[6],inactive
same,outcome,[7],inactive
same,outcome,[8],inactive
same,outcome,[9],inactive
same,outcome,[10],inactive
same,outcome,[11],inactive
same,outcome,[12],inactive
same,outcome,[13],inactive
same,outcome,[14],inactive
same,outcome,[15],inactive
same,outcome,[16],inactive
same,outcome,[17],inactive
same,outcome,[18],inactive
CC(C)C(=O)OCC(C)(C)C(O)C(C)C (centres undefined),Potency,[1],inactive
same,Potency,[2],inactive
same,Potency,[3],inactive
same,Potency,[4],inactive
same,Potency,[5],inactive
same,Potency,[6],inactive
same,outcome,[7],inactive
same,outcome,[8],inactive
same,outcome,[9],inactive
same,outcome,[10],inactive
same,outcome,[11],inactive
same,outcome,[12],inactive
same,outcome,[13],inactive
same,outcome,[14],inactive
same,outcome,[15],inactive
same,outcome,[16],inactive
same,outcome,[17],inactive
same,outcome,[18],inactive
same,Potency,[19],inactive
CCCNC(C)C(=O)Nc1c(C)csc1C(=O)OC (centres undefined),Potency,[1],inactive
same,Potency,[2],inactive
same,Potency,[3],inactive
same,Potency,[4],inactive
same,Potency,[5],inactive
same,Potency,[6],inactive
same,"fluorescence, relative to Rose Bengal",[7],0.288% [at 18.6 µM]
same,"fluorescence, % of fluorescein control",[8],-0.0675% [at 18.6 µM]
same,"fluorescence, % of triamterene",[9],-0.0757% [at 18.6 µM]
same,"fluorescence, % of fluorescent control",[10],-0.0511% [at 18.6 µM]
same,"fluorescence, % of fluorescein",[11],-0.0722% [at 18.6 µM]
same,"fluorescence, % of fluorescent control",[12],-0.0092% [at 18.6 µM]
same,activity change,[13],-0.0482% [at 18.6 µM]
same,"fluorescence, % of fluorescent control",[14],0.0164% [at 18.6 µM]
same,"fluorescence, % of Rose Bengal",[15],-0.056% [at 18.6 µM]
same,"fluorescence, % of fluorescent control",[16],-0.0067% [at 18.6 µM]
same,"fluorescence, % of fluorescein control",[17],0.063% [at 18.6 µM]
same,"fluorescence, % of fluorescent control",[18],0.025% [at 18.6 µM]
same,Potency,[19],inactive
same,Potency,[20],inactive
FC(F)(F)c1ccccc1,Potency,[1],inactive
same,Potency,[2],inactive
same,Potency,[3],inactive
same,Potency,[4],inactive
same,Potency,[5],inactive
same,Potency,[6],inactive
same,outcome,[7],inactive
same,outcome,[8],inactive
same,outcome,[9],inactive
same,outcome,[10],inactive
same,outcome,[11],inactive
same,outcome,[12],inactive
same,outcome,[13],inactive
same,outcome,[14],inactive
same,outcome,[15],inactive
same,outcome,[16],inactive
same,outcome,[17],inactive
same,outcome,[18],inactive
O=C(O)c1ccccc1Nc1cc(Cl)ccc1C(=O)O,Potency,[1],inactive
same,Potency,[2],inactive
same,Potency,[3],inactive
same,Potency,[4],inactive
same,Potency,[5],inactive
same,Potency,[6],inactive
same,outcome,[7],inactive
same,outcome,[8],inactive
same,outcome,[9],inactive
same,outcome,[10],inactive
same,outcome,[11],inactive
same,outcome,[12],inactive
same,outcome,[13],inactive
same,outcome,[14],inactive
same,outcome,[15],inactive
same,outcome,[16],inactive
same,outcome,[17],inactive
same,outcome,[18],inactive
same,Potency,[19],inactive
same,Potency,[20],inactive
C=CC1CO1 (centres undefined),Potency,[1],inactive
same,Potency,[2],inactive
same,Potency,[3],inactive
same,Potency,[4],inactive
same,Potency,[5],inactive
same,Potency,[6],inactive
same,outcome,[7],inactive
same,outcome,[8],inactive
same,outcome,[9],inactive
same,outcome,[10],inactive
same,outcome,[11],inactive
same,outcome,[12],inactive
same,outcome,[13],inactive
same,outcome,[14],inactive
same,outcome,[15],inactive
same,outcome,[16],inactive
same,outcome,[17],inactive
same,outcome,[18],inactive
same,Potency,[19],inactive
CC(C)(C)c1ccc(OC(=O)c2ccccc2O)cc1,Potency,[1],inactive
same,Potency,[2],21.7 µM (active)
same,Potency,[3],inactive
same,Potency,[4],inactive
same,Potency,[5],inactive
same,Potency,[6],24.3 µM (active)
same,outcome,[7],inactive
same,outcome,[8],inactive
same,outcome,[9],inactive
same,outcome,[10],inactive
same,outcome,[11],inactive
same,outcome,[12],inactive
same,outcome,[13],inactive
same,outcome,[14],inactive
same,outcome,[15],inactive
same,outcome,[16],inactive
same,outcome,[17],inactive
same,outcome,[18],inactive
same,Potency,[19],inactive
same,Potency,[20],inactive
O=C(O)c1cccc(Cl)c1Cl,Potency,[1],inactive
same,Potency,[2],inactive
same,Potency,[3],inactive
same,Potency,[4],inactive
same,Potency,[5],inactive
same,Potency,[6],inactive
same,outcome,[7],inactive
same,outcome,[8],inactive
same,outcome,[9],inactive
same,outcome,[10],inactive
same,outcome,[11],inactive
same,outcome,[12],inactive
same,outcome,[13],inactive
same,outcome,[14],inactive
same,outcome,[15],inactive
same,outcome,[16],inactive
same,outcome,[17],inactive
same,outcome,[18],inactive
same,Potency,[19],inactive
same,Potency,[20],inactive
CCCCc1ccc2nc(NC(=O)OC)[nH]c2c1,Potency,[1],50.7 nM (active)
same,Potency,[2],0.804 µM (active)
same,Potency,[3],inactive
same,Potency,[4],90.2 nM (active)
same,Potency,[5],inactive
same,Potency,[6],0.254 µM (active)
same,"fluorescence, relative to Rose Bengal",[7],-0.46% [at 18.6 µM]
same,"fluorescence, % of fluorescein control",[8],0.0726% [at 18.6 µM]
same,"fluorescence, % of triamterene",[9],-0.014% [at 18.6 µM]
same,"fluorescence, % of fluorescent control",[10],0.021% [at 18.6 µM]
same,"fluorescence, % of fluorescein",[11],-0.231% [at 18.6 µM]
same,"fluorescence, % of fluorescent control",[12],-0.0022% [at 18.6 µM]
same,activity change,[13],0.0865% [at 18.6 µM]
same,"fluorescence, % of fluorescent control",[14],0.113% [at 18.6 µM]
same,"fluorescence, % of Rose Bengal",[15],0.0227% [at 18.6 µM]
same,"fluorescence, % of fluorescent control",[16],-0.0558% [at 18.6 µM]
same,"fluorescence, % of fluorescein control",[17],-0.0094% [at 18.6 µM]
same,"fluorescence, % of fluorescent control",[18],-0.0106% [at 18.6 µM]
NC(=O)Cc1cccc(C(=O)c2ccccc2)c1N,Potency,[1],inactive
same,Potency,[2],inactive
same,Potency,[3],inactive
same,Potency,[4],inactive
same,Potency,[5],inactive
same,Potency,[6],inactive
same,outcome,[7],inactive
same,outcome,[8],inactive
same,outcome,[9],inactive
same,outcome,[10],inactive
same,outcome,[11],inactive
same,outcome,[12],inactive
same,outcome,[13],inactive
same,outcome,[14],inactive
same,outcome,[15],inactive
same,outcome,[17],inactive
same,outcome,[18],inactive
same,Potency,[19],inactive
same,Potency,[20],inactive
C[C@@H]1CN(c2c(F)c(N)c3c(=O)c(C(=O)O)cn(C4CC4)c3c2F)C[C@H](C)N1,Potency,[1],inactive
same,Potency,[2],inactive
same,Potency,[3],inactive
same,Potency,[4],inactive
same,Potency,[5],inactive
same,Potency,[6],inactive
same,outcome,[7],inactive
same,outcome,[8],inactive
same,outcome,[9],inactive
same,outcome,[10],inactive
same,outcome,[12],inactive
same,outcome,[13],inactive
same,outcome,[14],inactive
same,outcome,[15],inactive
same,outcome,[16],inactive
same,outcome,[17],inactive
same,outcome,[18],inactive
same,Potency,[20],inactive
